The results in this text go back to PubChem BioAssay (NCATS).

Structures are written as SMILES. Records with an inconclusive call do not appear. Calls of active or inactive are those of the source. Unless noted, calls come from the whole dose curve; as a rule, active = well fitted curve in the direction sought with a large enough effect; inconclusive = small, poorly fitted or top-dose-only effect, or another doubt; inactive = no such curve, though single readings can be large; an effect the other way counts as inactive or inconclusive. Bounds are passed on as bounds.

Assay [1] deals with Lysosomal acid glucosylceramidase (Homo sapiens) (UniProt P04062). As to the kind of experiment: Glucocerebrosidase-p2 (AID 348; in the data active = potency below about 10 µM; note: potency is the fitted concentration of half-maximal effect). The following applies: purified GBA, blue fluorogenic substrate, 40 min. In outline:
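Normal human glucocerebrosidase (0.2 nM) with blue fluorogenic substrate (80 uM final) in citrate/phosphate pH 5.9 with 10mM sodium taurocholate, 0.01% tween-20; 40 min RT, NaOH/glycine stop; fluorescence Ex 365/Em 440; AC50 from a titration from 0.6 nM upwards.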

Assay [2] concerns the target Glucocorticoid receptor (Homo sapiens) (UniProt P04150). Briefly: GR-GFP Redistribution (AID 450;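 active = compounds whose dose series gives a full or clear partial fitted curve of increased nuclear translocation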; note: potency is the fitted concentration of half-maximal effect). To be noted: U2OS GR-GFP nuclear translocation, laser cytometry, 2 h.
Assay [3] shares this target. Briefly: GR-EFC Redistribution (AID 451; calls by dose curve; note: potency is the fitted concentration of half-maximal effect). To be noted: CHO-K1 GR-EFC translocation, beta-gal luminescence, 2 h. In outline:
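CHO-K1 cells stably expressing nuclear-localized β-gal enzyme acceptor and GR fused C-terminally to the enzyme donor fragment; ligand-driven nuclear translocation restores β-gal by complementation. Compounds titrated up to 46 uM final, 2 h at 37 °C; luminescence read.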

The target in assay [4] is Mitogen-activated protein kinase 10 (Mus musculus) (UniProt Q61831). As to the kind of experiment: JNK3 AlphaScreen Assay (AID 530; active = well fitted curve in either direction with a large enough effect, not every such curve was filed as active;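 note: kinase came from lysate of stimulated human HepG2 cells; signal reports phosphorylation of biotinylated GST-cJun 1-79 at Ser73 with 10 µM ATP; % is set by controls: 0 for no effect and ±100 for the full control effect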). The following applies: JNK3 lysate, c-Jun phosphorylation; series mostly up to 57.1 µM. A digest of the protocol:
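Biotinylated GST-cJun(1-79) served as substrate for JNK3 in HepG2 lysates stimulated with IL-1beta and TNF-alpha. ATP was 10 uM final, pH 7.6. Ser73 phosphorylation was quantified by AlphaScreen (680 nm excitation).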

For assay [5], the target named is Cytochrome P450 2C9 (Homo sapiens) (UniProt P11712). As to the kind of experiment: qHTS Assay for Inhibitors and Substrates of Cytochrome P450 2C9 (AID 883). Note: potency is the fitted concentration of half-maximal effect; nearly all actives have a fitted effect of over 60% in size. The following applies: recombinant CYP2C9, luciferin-H luminescence, 60 min; series mostly up to 57.1 µM. In outline:
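Human CYP2C9 (10nM) hydroxylated Luciferin-H (100uM, at its KM) to luciferin in 25mM KPO4. Compound was preincubated 10 min at 37C, then NADPH regeneration started a 60 min reaction at 37C. Luminescence was read after detection reagent, normalized to 57uM sulphaphenazole.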
Background: In qHTS, concentration-response curves come from the screen itself.

A short description of assay [6]: qHTS Assay for Identification of Small Molecule Agonists for Hypoxia Response Element Signaling Pathway (AID 914; active = well fitted activation curve with a large enough effect in the signal ratio, with a control signal flat, not every such curve was filed as active; the % refers to the signal ratio; note: potency is the fitted concentration of half-maximal effect). The following applies: ME-180 HRE-bla reporter, beta-lactamase ratio, CoCl2, 17 h; activation: stronger effect = higher value. A digest of the protocol: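 HRE-bla ME-180 cells, overnight plating in Opti-MEM with 0.5% dialyzed FBS; cpd titration + EC50 CoCl2, 17 h, 37 degrees Celsius; CCF4 2.5 h RT; 460/530 nm ratio; AC50.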

The nature of assay [7]: qHTS Assay for Lipid Storage Modulators (AID 1519; calls by dose curve). To be noted: Drosophila S3 cells, BODIPY lipid droplet/cell ratio, laser cytometry, cells loaded with oleic acid; for activity change, negative = inhibition: at 57.5 µM (top of the series). In outline:
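Cells seeded at 5,000 per well were treated with compounds over a concentration series and loaded with oleic acid (400 uM, as added). Lipid droplet fluorescence (488 nm excitation, 500-530 nm channel) was read by laser-scanning cytometry and normalized to 20 uM Triacsin C.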

The target in assay [8] is Dual specificity protein kinase CLK4 (Homo sapiens) (UniProt Q9HAZ1). Briefly: qHTS Assay for Inhibitors of CDC-like Kinase 4 (Kinase-Glo Assay) (AID 1770). Note: % is set by controls: 0 for no effect and ±100 for the full control effect; nearly all actives have a fitted effect of over 65% in size. The following applies: recombinant Clk4, Kinase-Glo ATP depletion luminescence; series mostly up to 66.7 µM. A digest of the protocol:
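Inhibition was judged from remaining ATP, measured by Ultra-Glo luciferase bioluminescence after Clk4 (25 nM) had acted on RS peptide at 1 uM ATP for 4.5 hours, room temperature.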

Assay [9] shares this target. Briefly: qHTS Assay for Inhibitors of CDC-like Kinase 4 (ADP-Glo Assay) (AID 1771). Note: % is set by controls: 0 for no effect and ±100 for the full control effect; nearly all actives have a fitted effect of over 70% in size. To be noted: recombinant CLK4, ADP-Glo luminescence; series mostly up to 80 µM. In outline: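 25 nM Clk4, 100 uM RS peptide, 1 uM ATP (final); 2 mM MgCl2, 0.5 mM EGTA, 2.5 mM DTT, 0.01% Triton X-100; 1 hr RT. ADP-Glo readout: ATP depletion 45 min, conversion/luciferase 30 min, luminescence.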

Assay [10] shares this target. As to the kind of experiment: qHTS Assay for Inhibitors of CDC-like Kinase 4 (ADP-FP Assay) (AID 1795).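 Note: recombinant human CLK4 phosphorylating RS repeat peptide at 1 µM ATP; % is set by controls: 0 for no effect and ±100 for the full control effect; nearly all actives have a fitted effect of over 60% in size.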 The following applies: Transcreener ADP fluorescence polarization; series mostly up to 50 µM. A digest of the protocol: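 Inhibition of ADP formation by 6.25 nM Clk4 is measured using 1 uM ATP and 100 uM RS repeat peptide over one hour. Produced ADP displaces a fluorescent tracer from antibody, lowering polarization.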

Assay [11] can be described thus: Counterscreen qHTS for small molecule stabilizers of the endoplasmic reticulum resident proteome: GLuc-NoTag assay (AID 1508627).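 Note: 0% = thapsigargin alone and -100% = DMSO vehicle control.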 To be noted: Gaussia luciferase NoTag secretion counterscreen, luminescence, thapsigargin 100 nM for final 4 h; series mostly up to 76.4 µM. A digest of the protocol:
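Secreted GLuc lacking the SERCaMP modification is measured in SH-SY5Y cells exposed to compound for 19 h and then to thapsigargin (100 nM, 4 h) to deplete ER calcium; hits retested at 11 concentrations, up to 76.6 uM.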
For orientation: The purpose of a counterscreen is to sort out artefacts and off-target activity.

Assay [12] can be described thus: Confirmatory qHTS for small molecule stabilizers of the endoplasmic reticulum resident proteome: Secreted ER Calcium Modulated Protein (SERCaMP) assay (AID 1508628). Note: potency is the fitted concentration of half-maximal effect; nearly all actives have a fitted effect of over 40% in size. The following applies: SERCaMP secreted luciferase ER calcium/proteostasis reporter; series mostly up to 76.3 µM. A digest of the protocol:
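GLuc-SERCaMP-expressing SH-SY5Y cells, pretreated 16 h with compound, are challenged with thapsigargin to empty ER calcium stores; after 4 h, coelenterazine is added directly to the medium and luminescence is imaged.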

Assay [13] is described as follows: AP1 Signaling Pathway (AID 357; active = well fitted curve in either direction with a large enough effect, not every such curve was filed as active; note: % is set by controls: 0 for no effect and ±100 for the full control effect). The following applies: ME-180 AP-1-bla reporter, EGF-induced, beta-lactamase ratio, 5 h; at 7.69 µM (top of the series) unless noted. In outline:
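ME-180 cells with beta-lactamase reporter under AP-1 response element, stimulated with EC50 EGF; compounds tested in titration series, 5 h at 37 °C. CCF4 substrate added 2.5 h at room temperature; 460/530 nm emission ratio gave %activity and AC50.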

The target in assay [14] is Cytochrome P450 1A2 (Homo sapiens) (UniProt P05177). Briefly: p450-cyp1a2 (AID 410; calls by dose curve; note: potency is the fitted concentration of half-maximal effect). To be noted: recombinant CYP1A2, luciferin-ME demethylation, luminescence; series mostly up to 57 µM. In outline: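 20nM CYP1A2, 100uM Luciferin-ME (=Km), 100mM KPO4; cpd 10 min RT; +NADPH regen, 60 min RT; stop/detect 20 min; luminescence. Normalized to furafylline 57 uM = full inhibition.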

The nature of assay [15]: NFAT Signaling Pathway (AID 444; active = well fitted curve in either direction with a large enough effect, not every such curve was filed as active;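 note: carbachol stimulus at about its EC50 of 1 µM final; % is set by controls: 0 for no effect and ±100 for the full control effect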). To be noted: Jurkat NFAT-bla M1, carbachol, beta-lactamase ratio, 5 h; at 7.69 µM (top of the series) unless noted. In outline:
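Jurkat cells carrying an NFAT-driven β-lactamase reporter and co-transfected muscarinic M1 receptor were treated with compound plus carbachol (1 uM final, an EC50 level) for 5 h at 37 °C. CCF4 loading followed for 1 h at RT; 460/530 nm ratio gave %activity.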

A short description of assay [16]: Stat Signaling Pathway (AID 446; active = well fitted curve in either direction with a large enough effect, not every such curve was filed as active;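 note: ME-180 cervical cancer cells given 40 pM IL-6 alongside compound; SIE-controlled beta-lactamase reporter measured as 460/530 nm FRET emission ratio; % is set by controls: 0 for no effect and ±100 for the full control effect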). To be noted: ME-180 (cervical carcinoma) SIE beta-lactamase reporter, IL-6 stimulated, 5 h; at 7.69 µM (top of the series) unless noted. A digest of the protocol: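 Overnight-plated ME-180 cells bearing a STAT Inducible Element beta-lactamase reporter; 5 h co-exposure to compound and 40 pM IL-6; values normalized to 300 pM IL-6 and 125 nM JAK inhibitor controls.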

For assay [17], the target named is Cytochrome P450 3A4 (Homo sapiens) (UniProt P08684). Briefly: qHTS Assay for Activators of Cytochrome P450 3A4 (AID 885). Note: nearly all actives have a fitted effect of over 65% in size. To be noted: recombinant CYP3A4, Luciferin-PPXE luminescence, 60 min; series mostly up to 57.1 µM. In outline:
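Using 20nM recombinant human CYP3A4 in potassium phosphate (200mM), substrate Luciferin-PPXE at 25uM, luminescent luciferin detection followed a 60-min RT NADPH reaction; data scaled to 57 uM ketoconazole.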

Assay [18] deals with Cytochrome P450 2D6 (Homo sapiens) (UniProt P10635). As to the kind of experiment: qHTS Assay for Inhibitors and Substrates of Cytochrome P450 2D6 (AID 891). Note: potency is the fitted concentration of half-maximal effect; nearly all actives have a fitted effect of over 60% in size. To be noted: recombinant CYP2D6, luciferin-ME EGE luminescence; series mostly up to 57.1 µM. A digest of the protocol:
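Luminescent read-out of luciferin formed by 5 nM human CYP2D6 demethylating 30 uM Luciferin-ME EGE (Km level) over 60 min at room temperature after NADPH regeneration addition. Data normalized to full inhibition by 1.43 uM quinidine.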

The nature of assay [19]: Cell Viability qHTS for small molecule stabilizers of the endoplasmic reticulum resident proteome (AID 1508629). The following applies: cell viability counter-screen, 100 nM thapsigargin for final 4 h.
Assay [20] deals with 3',5'-cyclic-AMP phosphodiesterase 4B (Homo sapiens) (UniProt Q07343). As to the kind of experiment: qHTS Assay for Inhibitors of PDE-IV (AID 607; active = well fitted activation curve with a large enough effect in the main read-out, with a control signal flat, not every such curve was filed as active; note: % of control where 0% means no effect). To be noted: HEK293 ACTOne CNG channel cells, membrane potential fluorescence; series mostly up to 22.9 µM. A digest of the protocol:
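Live HEK293 cells with a modified cyclic nucleotide-gated (CNG) channel report intracellular cAMP via membrane-potential dye fluorescence (ex 535/em 590 nm). Endogenous PDE-IV was targeted. Compounds were tested at up to 22.9 uM final; RO 20-1724 100 uM served as control.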

Where [21] appears, read: measured here: cell count channel max response.
[22] abbreviates: measured here: lipid channel max response.

Dual specificity protein kinase CLK4 (Homo sapiens), sequence (Q9HAZ1 whole entry, looked up): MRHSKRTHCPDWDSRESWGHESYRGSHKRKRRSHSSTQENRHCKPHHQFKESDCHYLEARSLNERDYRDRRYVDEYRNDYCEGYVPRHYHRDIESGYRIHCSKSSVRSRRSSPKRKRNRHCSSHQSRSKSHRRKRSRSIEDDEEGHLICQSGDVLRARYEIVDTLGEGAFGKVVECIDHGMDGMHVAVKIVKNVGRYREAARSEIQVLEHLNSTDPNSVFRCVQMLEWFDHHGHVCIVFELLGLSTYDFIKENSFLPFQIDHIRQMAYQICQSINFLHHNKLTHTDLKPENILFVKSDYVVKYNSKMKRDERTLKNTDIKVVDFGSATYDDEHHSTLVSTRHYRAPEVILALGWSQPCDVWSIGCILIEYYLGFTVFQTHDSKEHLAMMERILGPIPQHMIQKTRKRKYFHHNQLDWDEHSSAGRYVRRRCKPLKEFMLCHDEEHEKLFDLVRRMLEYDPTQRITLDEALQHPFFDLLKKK
Glucocorticoid receptor (Homo sapiens), sequence (P04150 whole entry, looked up): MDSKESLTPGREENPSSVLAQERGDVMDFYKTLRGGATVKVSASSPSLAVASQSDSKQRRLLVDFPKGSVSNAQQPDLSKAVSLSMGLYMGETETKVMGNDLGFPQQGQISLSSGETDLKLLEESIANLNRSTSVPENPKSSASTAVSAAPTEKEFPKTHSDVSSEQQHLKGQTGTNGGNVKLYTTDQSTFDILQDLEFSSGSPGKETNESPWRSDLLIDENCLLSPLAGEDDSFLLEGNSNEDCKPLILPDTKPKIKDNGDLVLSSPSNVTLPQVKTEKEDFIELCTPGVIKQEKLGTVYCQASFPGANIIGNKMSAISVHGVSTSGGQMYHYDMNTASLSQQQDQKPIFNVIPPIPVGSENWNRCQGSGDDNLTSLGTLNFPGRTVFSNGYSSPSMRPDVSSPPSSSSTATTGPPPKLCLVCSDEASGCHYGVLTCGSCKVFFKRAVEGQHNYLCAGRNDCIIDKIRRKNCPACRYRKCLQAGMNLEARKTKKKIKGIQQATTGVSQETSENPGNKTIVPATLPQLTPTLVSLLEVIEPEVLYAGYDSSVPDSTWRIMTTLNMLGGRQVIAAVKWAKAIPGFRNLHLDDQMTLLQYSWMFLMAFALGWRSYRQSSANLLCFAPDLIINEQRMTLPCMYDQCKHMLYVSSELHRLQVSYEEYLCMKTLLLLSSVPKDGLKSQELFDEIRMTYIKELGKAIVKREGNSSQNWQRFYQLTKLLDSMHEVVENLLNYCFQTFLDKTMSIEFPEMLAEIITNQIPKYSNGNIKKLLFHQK
Cytochrome P450 3A4 (Homo sapiens), sequence (P08684 whole entry, looked up): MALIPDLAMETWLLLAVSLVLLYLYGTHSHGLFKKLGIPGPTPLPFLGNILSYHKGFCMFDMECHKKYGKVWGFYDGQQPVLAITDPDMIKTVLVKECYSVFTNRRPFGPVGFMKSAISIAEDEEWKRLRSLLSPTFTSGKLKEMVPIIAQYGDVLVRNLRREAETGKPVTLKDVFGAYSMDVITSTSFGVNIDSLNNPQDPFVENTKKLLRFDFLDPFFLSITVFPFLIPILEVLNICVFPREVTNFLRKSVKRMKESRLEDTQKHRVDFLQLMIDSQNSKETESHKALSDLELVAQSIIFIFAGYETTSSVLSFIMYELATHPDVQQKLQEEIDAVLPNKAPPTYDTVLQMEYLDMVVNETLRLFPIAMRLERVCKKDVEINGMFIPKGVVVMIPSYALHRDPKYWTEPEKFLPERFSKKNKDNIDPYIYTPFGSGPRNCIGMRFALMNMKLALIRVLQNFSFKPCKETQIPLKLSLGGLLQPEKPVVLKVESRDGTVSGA
Lysosomal acid glucosylceramidase (Homo sapiens), sequence (P04062 whole entry, looked up): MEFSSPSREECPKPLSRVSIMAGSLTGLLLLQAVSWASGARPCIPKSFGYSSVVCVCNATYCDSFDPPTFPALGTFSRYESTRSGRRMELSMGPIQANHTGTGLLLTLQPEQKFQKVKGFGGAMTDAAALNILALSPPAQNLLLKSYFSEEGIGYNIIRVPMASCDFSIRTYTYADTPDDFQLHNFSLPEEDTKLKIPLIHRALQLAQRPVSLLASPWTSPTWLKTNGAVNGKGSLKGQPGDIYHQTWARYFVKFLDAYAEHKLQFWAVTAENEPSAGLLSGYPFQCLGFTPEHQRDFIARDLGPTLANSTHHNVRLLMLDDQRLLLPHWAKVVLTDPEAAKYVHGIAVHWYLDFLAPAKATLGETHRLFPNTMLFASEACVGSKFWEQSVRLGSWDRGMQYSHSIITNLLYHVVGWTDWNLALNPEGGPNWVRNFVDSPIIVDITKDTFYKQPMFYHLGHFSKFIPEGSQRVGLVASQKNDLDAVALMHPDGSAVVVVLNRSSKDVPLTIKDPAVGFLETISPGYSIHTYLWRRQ
Cytochrome P450 2C9 (Homo sapiens), sequence (P11712 whole entry, looked up): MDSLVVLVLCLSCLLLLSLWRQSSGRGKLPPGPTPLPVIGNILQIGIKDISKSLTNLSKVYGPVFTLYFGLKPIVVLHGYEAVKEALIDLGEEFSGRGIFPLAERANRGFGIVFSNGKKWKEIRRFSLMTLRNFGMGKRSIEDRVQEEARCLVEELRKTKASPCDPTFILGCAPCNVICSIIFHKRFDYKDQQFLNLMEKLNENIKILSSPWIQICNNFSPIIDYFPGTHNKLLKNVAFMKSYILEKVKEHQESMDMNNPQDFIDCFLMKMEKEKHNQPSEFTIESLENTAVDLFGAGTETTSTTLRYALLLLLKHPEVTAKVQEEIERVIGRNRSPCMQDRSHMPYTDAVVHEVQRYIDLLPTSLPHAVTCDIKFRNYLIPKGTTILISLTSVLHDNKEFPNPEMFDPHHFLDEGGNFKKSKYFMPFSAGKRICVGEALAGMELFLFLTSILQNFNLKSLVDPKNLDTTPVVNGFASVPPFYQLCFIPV
Cytochrome P450 1A2 (Homo sapiens), sequence (P05177 whole entry, looked up): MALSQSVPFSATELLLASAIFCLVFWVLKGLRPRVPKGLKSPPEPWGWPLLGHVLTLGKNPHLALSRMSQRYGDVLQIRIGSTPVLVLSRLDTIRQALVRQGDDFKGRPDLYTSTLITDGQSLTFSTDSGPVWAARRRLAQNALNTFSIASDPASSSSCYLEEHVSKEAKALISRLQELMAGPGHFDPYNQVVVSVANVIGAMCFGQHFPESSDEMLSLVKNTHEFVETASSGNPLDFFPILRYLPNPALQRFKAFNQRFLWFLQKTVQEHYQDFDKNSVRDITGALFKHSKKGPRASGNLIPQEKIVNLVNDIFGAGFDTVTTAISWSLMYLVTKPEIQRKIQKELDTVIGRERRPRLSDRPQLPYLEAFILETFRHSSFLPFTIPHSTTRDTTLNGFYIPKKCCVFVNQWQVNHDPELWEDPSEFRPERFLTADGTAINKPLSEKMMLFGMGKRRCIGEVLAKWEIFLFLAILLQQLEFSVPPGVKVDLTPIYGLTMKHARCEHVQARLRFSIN
Cytochrome P450 2D6 (Homo sapiens), sequence (P10635 whole entry, looked up): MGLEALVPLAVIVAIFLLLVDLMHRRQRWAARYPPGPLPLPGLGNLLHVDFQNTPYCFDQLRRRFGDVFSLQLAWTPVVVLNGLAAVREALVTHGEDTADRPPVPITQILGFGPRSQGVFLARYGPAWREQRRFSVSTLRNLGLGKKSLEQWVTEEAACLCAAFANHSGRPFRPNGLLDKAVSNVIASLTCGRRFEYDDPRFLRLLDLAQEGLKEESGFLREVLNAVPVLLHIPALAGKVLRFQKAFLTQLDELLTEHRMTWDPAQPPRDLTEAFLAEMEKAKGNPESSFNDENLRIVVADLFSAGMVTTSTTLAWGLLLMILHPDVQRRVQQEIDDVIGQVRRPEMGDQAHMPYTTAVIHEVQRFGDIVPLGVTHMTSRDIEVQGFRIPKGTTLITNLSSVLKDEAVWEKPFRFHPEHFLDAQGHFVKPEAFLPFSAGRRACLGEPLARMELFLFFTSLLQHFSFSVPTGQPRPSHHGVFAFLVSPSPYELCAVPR
3',5'-cyclic-AMP phosphodiesterase 4B (Homo sapiens), sequence (Q07343 whole entry, looked up): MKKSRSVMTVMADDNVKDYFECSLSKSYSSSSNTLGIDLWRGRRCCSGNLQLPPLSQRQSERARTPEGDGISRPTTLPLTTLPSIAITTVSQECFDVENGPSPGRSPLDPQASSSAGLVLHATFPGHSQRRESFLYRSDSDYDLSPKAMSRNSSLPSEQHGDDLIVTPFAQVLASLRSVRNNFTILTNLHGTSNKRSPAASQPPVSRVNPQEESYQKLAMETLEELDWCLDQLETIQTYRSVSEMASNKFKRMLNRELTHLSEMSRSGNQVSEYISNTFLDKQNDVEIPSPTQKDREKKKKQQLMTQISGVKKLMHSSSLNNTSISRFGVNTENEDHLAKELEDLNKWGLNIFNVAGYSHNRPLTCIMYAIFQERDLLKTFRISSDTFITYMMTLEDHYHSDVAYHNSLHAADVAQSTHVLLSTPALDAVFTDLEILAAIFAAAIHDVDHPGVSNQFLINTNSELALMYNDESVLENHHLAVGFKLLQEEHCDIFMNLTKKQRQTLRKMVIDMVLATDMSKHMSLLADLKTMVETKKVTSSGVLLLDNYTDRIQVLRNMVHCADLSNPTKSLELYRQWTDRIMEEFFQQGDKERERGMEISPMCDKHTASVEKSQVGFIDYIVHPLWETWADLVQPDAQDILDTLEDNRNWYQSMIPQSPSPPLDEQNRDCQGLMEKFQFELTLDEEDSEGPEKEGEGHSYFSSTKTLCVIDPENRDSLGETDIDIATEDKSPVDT

`CN1CCN(c2ncc3nc(-c4ccccc4)c(=O)n(CCc4ccccc4)c3n2)CC1`: the Potency in assay [1] was > 11.4 µM (inactive); in [2], > 9.22 µM (inactive); in [3], > 46 µM (inactive); in assay [5] it was 3.16 µM (active); in assay [6], 3.16 µM (active); in assay [12] it was 39.8 µM (active). Also, the result in assay [4] was inactive. Further, the activity change, negative = inhibition in [7] is -1.95% (inactive). Moreover, the max response in [7] (setting [21]) is -2.1%; in [7] (setting [22]) it was -5.21%. Further, the Potency result in assay [8], in [9], in [10] and in assay [11] was “inactive” in each case.
On to `CCNc1ncc2nc(CCc3ccccc3)c(=O)n(CCOC)c2n1`, for which the activity change, negative = inhibition is 0.721% (inactive) in [13] and 2.18% (inactive) in [15]. In addition, the Potency in [14] was 2 µM (active); in assay [2] it was > 9.22 µM (inactive); in [3], > 46 µM (inactive); in assay [18], 0.398 µM (active); in [12] it was 35.5 µM (active). Also, in assay [16], the activity, negative = inhibition was -8.07% (inactive). Further, the call in assay [4] was inactive. Besides, the Potency entry in assay [17] and in assay [11] was “inactive” in each case. Moreover, the max response in assay [19] was 18.6% (inactive).
`O=c1c(-c2ccccc2)nc2cnc(N3CCNCC3)nc2n1C1CC1`: the Potency in assay [1] was > 11.4 µM (inactive); in assay [14], 3.98 µM (active); in assay [2] it was > 9.22 µM (inactive); in assay [3], > 46 µM (inactive); in assay [5] it was 0.158 µM (active); in assay [6], 3.16 µM (active). The Potency in assay [12] is 39.8 µM (active). Further, the activity change, negative = inhibition in assay [13] was 27.1% (inactive); in assay [15], 100% (inactive); in assay [7], 5.31% (inactive). For the same compound, in assay [4], the compound was called inactive. Moreover, the Potency entry in assay [20], in assay [17] and in [11] was “inactive” throughout. The max response is 32.7% in assay [7] (setting [21]) and 42.5% in [7] (setting [22]).
